Drawing on the supplement of paper PMC6555819, this text covers PBM binding z-score for 16 sequences.

Test in all cases: PBM binding z-score (relative to random genomic background probes); higher = stronger binding; sequences stand for … in GC…GCGATTGACAGCGTAGAATGAAGG
Assay [1] concerns RARb homodimer (NR concentration 270 nM). The gist of the method: (§1)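 Binding z-scores take random background probes as their reference. They come from custom Agilent 4×180K protein-binding microarrays incubated 1 h with ligand-free nuclear receptor dimers, with antibodies against each partner (one per run) detecting binding. Scanned fluorescence was regression-normalized.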
Assay [2] deals with RARg:RXRa (NR concentration 270 nM, RXRa partner concentration 90 nM). The gist of the method:
as §1

For assay [3], the system named is RARg homodimer (NR concentration 270 nM). The gist of the method: as §1
Assay [4] concerns RXRa DBDmut IVT, anti-RXR (DBD mutation: RXRa K156A/R161A, NR concentration 90 nM). An outline of the steps:
as §1

Assay [5] deals with RXRa homodimer (NR concentration 180 nM). The gist of the method:
as §1

For assay [6], the system named is THRa:RXRa (NR concentration 90 nM, RXRa partner concentration 90 nM). The gist of the method:
as §1

Assay [7] relates to THRa homodimer (NR concentration 90 nM). An outline of the steps: as §1
Assay [8] deals with VDR:RXRa (NR concentration 270 nM, RXRa partner concentration 90 nM). An outline of the steps: as §1
In assay [9] the test system is VDR homodimer (NR concentration 270 nM). An outline of the steps:
as §1

For TAGCCTACGTCAGATCGGGCCAGTATACGCTATA, the PBM binding z-score in assay [1] was -0.763; in assay [2], -0.503; in [3], -0.517; in [4], -0.801; in assay [5] it was -0.569; in [6], 0.901. For the same sequence, the PBM binding z-score in [7] is -0.732; in assay [8], -0.713; in assay [9], -0.727.
As for CAAATTAGGTCAAGGTCAAAGTCGGTTTGTGCCA, the PBM binding z-score in assay [1] amounted to 5.11; in [2], 6.43; in assay [3], 7; in assay [4] it was 3.32; in assay [5] it was 6.65; in assay [6], 4.42. In addition, the PBM binding z-score in [7] was found to be 4.59; in assay [9], 4.95.
As for AGTCAAAGTTCATCTAGGTAACCTAAGATATGCT, the PBM binding z-score in assay [1] turned out to be 4.08; in [2], 5.61; in assay [3], 6.14; in assay [4], 4.79; in assay [5], 4.87; in [6] it was 3.21. In addition, the results for the PBM binding z-score in assay [7], in [8] and in assay [9] were 0.817, 5.11 and 5.75, respectively.
As to AGAACGAGGGCAGGCTGAGTTGATAGCAGAGTAG, the PBM binding z-score came out at 0.683 in [1]; 0.569 in assay [2]; 1.17 in assay [3]; 0.639 in assay [4]; 0.342 in assay [5]; 0.523 in [6]. Moreover, the PBM binding z-score in assay [7] is -0.552; in [8], 0.431; in assay [9], 0.453.
Consider CAAACTAGGTCACAGGAAGGTCAAAGTCCGCATG, for which the PBM binding z-score was 5.1 in assay [1]; 7.79 in assay [2]; 7 in [3]; 2.17 in [4]; 6.07 in [5]; 4.36 in assay [6]. For the same sequence, the values for the PBM binding z-score in [7], in [8] and in assay [9] were 2.46, 5.74 and 3.1, respectively.
As for ATCGAAAGTTCGTGAGGTGAGTATACAGAAAGGC, the PBM binding z-score in [1] was 1.8; in [2], 2.22; in assay [3], 1.86; in assay [4], 2.13; in [5], 1.78; in [6], 2.23. For the same sequence, the results for the PBM binding z-score in assay [7], in assay [8] and in assay [9] were 1.23, 2.02 and 1.22, respectively.
Turning to ATCGACAGGTCGAGGTGAGTATAGAGAAAGGGAA, the PBM binding z-score in [1] is 0.915; in assay [2] it was 1.68; in [3], 1.89; in [4], -0.333; in assay [5], 1.22; in [6] it was 1.59. For the same sequence, the PBM binding z-score turned out to be 0.108 in assay [7], 0.389 in [8] and 0.0129 in [9].
In the case of GGAACGAGGCCAAAGTTGATAGCATCTGTCGACG, the PBM binding z-score was 0.373 in [1]; 0.787 in assay [2]; 0.688 in assay [3]; 0.917 in assay [4]; 0.814 in assay [5]; 0.667 in [6]. The PBM binding z-score in assay [7] is -0.899; in assay [8] it was -0.112; in [9], -0.181.
For the sequence CAAACTAGGTCACGAAAGGTCAATGTCGAATGAC, the PBM binding z-score came to 5.73 in assay [1]; 7.46 in assay [2]; 8.51 in assay [3]; 2.11 in assay [4]; 7.37 in assay [5]; 5.27 in assay [6]. Moreover, the values for the PBM binding z-score in assay [7], in assay [8] and in assay [9] were 2.55, 6.57 and 2.77, respectively.
For the sequence TCGAGTAGGTTTGTCGGGGCATTCAGCCAACATA, the PBM binding z-score in assay [1] was 0.429; in assay [2], -0.206; in assay [3], -0.592; in assay [4], 0.805; in assay [5], -0.149; in assay [6], 0.462. Moreover, the values for the PBM binding z-score in assay [7], in [8] and in assay [9] were 0.392, 0.467 and 0.461, respectively.
For the sequence CCGACTGCGGCATAAGGTTACCATAAGCCAGCCC, the PBM binding z-score in assay [1] stood at 0.92; in assay [2], 0.306; in assay [3], 0.391; in assay [4], 0.104; in assay [5] it was 0.766; in assay [6], 2.11. Further, the PBM binding z-score in [7] is 1.49; in [8], 0.0281; in [9], -0.279.
TCATATAGGTAAATGCTAGGTAAAAGTCCGATCT: the PBM binding z-score in assay [1] is 0.193; in [2], 0.567; in assay [3], 0.36; in [4], 1.76; in [5], 0.806; in assay [6] it was 0.9. Moreover, the values for the PBM binding z-score in assay [7], in assay [8] and in assay [9] were 0.258, 0.968 and 0.409, respectively.
On to ATCGAAAGGGCGAGGTGAGTATAGAGAAAGGGAA, for which the PBM binding z-score in assay [1] was 1.45; in assay [2] it was 1.48; in assay [3], 1.58; in [4], -0.127; in assay [5], 0.756; in assay [6], 1.63. Moreover, the PBM binding z-score in [7] is 0.413; in assay [8], 0.361; in assay [9], -0.029.
Turning to TCTGCTAGGTCAACGATGGTAAGCTAATCTGCTA, the PBM binding z-score in [1] stood at 2.66; in [2], 3.8; in [3], 4.83; in assay [4] it was 0.819; in assay [5] it was 2.4; in assay [6], 2.62. The PBM binding z-score was 0.291 in [7], 1.82 in assay [8] and -0.612 in [9].
As for GATACAGGGTCAGCTAGAGGCCAGAGTGTGGAAA, the PBM binding z-score in assay [1] turned out to be 3.67; in assay [2], 6.74; in [3], 4.74; in [4], 1.34; in assay [5], 4.41; in assay [6] it was 3.15. Moreover, the figures for the PBM binding z-score in assay [7] and in assay [9] were 0.703 and 0.787, respectively.
As for TCATATAGGTAAACAGGTTAAAGTCCGTAAGTTA, the PBM binding z-score was found to be 1.19 in assay [1]; 1.04 in [2]; 0.666 in [3]; 1.85 in [4]; 1.62 in assay [5]; 1.26 in assay [6]. The results for the PBM binding z-score in assay [7] and in assay [9] were 0.613 and 1.01, respectively.
